High-throughput results from PubChem BioAssay.
RAD54 inh – RAD54 (human) branch migration inhibition; inhibition, % at 10.4 µM; Q92698; AID 602329; actives 0.14% (n = 360,000); RAD54 Holliday junction branch migration, FAM/BHQ fluorescence;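 active means mean normalized replicate activity at least 40 and at least half of replicates scoring 40 or more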;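 further: 0% = median of neutral control wells and 100% = median of positive control wells; inhibitors cause a drop in the FAM fluorescence signal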
Casp6 inh – inhibitors of human caspase-6 | AID 686996 | purified caspase-6, Z-VEID-R110 cleavage fluorescence | actives 0.53% (n = 350,000) | inhibition, % at 12.5 µM;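 active means mean inhibition across replicates at least about 35%, with every replicate also reaching that limit, limit read from the data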;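 further: 0% = median of neutral control wells and 100% = no fluorescence left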
Target sequence (P55212 24-179 limits assumed): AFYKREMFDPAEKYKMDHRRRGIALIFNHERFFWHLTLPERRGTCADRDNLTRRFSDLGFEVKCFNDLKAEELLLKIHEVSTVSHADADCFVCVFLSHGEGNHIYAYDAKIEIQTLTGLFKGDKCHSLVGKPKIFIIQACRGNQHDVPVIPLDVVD
Target sequence (P55212 194-293 limits assumed): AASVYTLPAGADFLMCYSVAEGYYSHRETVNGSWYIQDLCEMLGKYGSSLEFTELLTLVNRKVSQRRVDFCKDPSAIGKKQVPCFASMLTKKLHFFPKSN
Glyco luc inh – blocks N-linked glycosylation in D54 reporter cells; D54 ERlucT glycosylation luciferase reporter, 24 h; percent of 100 nM tunicamycin response; reporter increase, % at 12.5 µM; actives 0.23% (n = 360,000); AID 588692;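 active means mean luciferase reporter signal, scaled so untreated is 0 and the glycosylation-blocking control 100, at or above a set limit in every replicate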;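 further: luciferase carries N-glycosylation sites so blocking glycosylation raises the light; 0% = median of neutral control wells and 100% = median of 100 nM tunicamycin wells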
RAD52 anneal inh – RAD52 (human) annealing inhibition; AID 651710; recombinant RAD52 DNA annealing, FRET fluorescence; P43351; actives 0.46% (n = 360,000); inhibition, % at 18.7 µM;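 active means every replicate showing at least 50% inhibition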
AF4-AF9 inh – MLL-AF4/AF9 protein interaction inhibition. P42568. inhibition, % at 10 µM. actives 0.47% (n = 350,000). AlphaScreen, biotin-AF4 peptide binding to FLAG-AF9;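 active means every replicate reaching a set inhibition limit, whatever the replicate mean, cut at about 25% in these data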;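 further: 0% = plate neutral control median and 100% = total signal loss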
RAD52 DNA ctr – binds DNA, flagging false RAD52 inhibitor hits | AC50, µM | shares compounds with RAD52 anneal inh | Salmon sperm DNA/acridine orange FP displacement, DNA binding | actives 8% (n = 1,000);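 active means fitted half-maximal concentration for signal loss at or below twice the highest dose tested, in every separate run, actives reach about 64 µM in these data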
CASP1 counter – selectivity counter-screen: inhibitors of human caspase-1. shares compounds with Casp6 inh. purified caspase-1, Z-YVAD-R110 cleavage fluorescence. activity change, negative = inhibition, % at 35 µM. 100 tested, under 10 active;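 active means compounds lowering fluorescence whose fitted half-maximal concentration is no more than twice their top tested dose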
Target sequence (P29466 whole entry, looked up): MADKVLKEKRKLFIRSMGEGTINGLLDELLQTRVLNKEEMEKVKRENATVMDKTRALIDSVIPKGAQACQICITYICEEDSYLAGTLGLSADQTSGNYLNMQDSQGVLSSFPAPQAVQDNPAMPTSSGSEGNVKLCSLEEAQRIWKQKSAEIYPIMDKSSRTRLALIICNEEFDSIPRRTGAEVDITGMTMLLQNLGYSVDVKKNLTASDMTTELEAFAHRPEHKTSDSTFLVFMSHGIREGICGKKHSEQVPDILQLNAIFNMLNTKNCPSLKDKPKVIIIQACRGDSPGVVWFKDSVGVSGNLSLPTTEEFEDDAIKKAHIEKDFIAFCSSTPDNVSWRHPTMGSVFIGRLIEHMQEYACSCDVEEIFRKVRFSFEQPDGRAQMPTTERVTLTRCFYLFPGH
Starred values were filed as active, the others as inactive; i = inactive; x = no result shown. The list is not random: actives were taken first. Their share in the collection is about 1.2%.

SMILES | RAD54 inh | Casp6 inh | Glyco luc inh | RAD52 anneal inh | AF4-AF9 inh | CASP1 counter | others
O=C(O)CC(CCc1ccccc1)OC1OC(CO)C(O)C(O)C1O (centres undefined) | -5 | 71* | 1 | 7 | 7 | 22
O=C(COC(=O)c1ccccc1)Nc1ncc([N+](=O)[O-])s1 | 8 | 84* | 0 | -20 | -4 | -7
Cc1ncc([N+](=O)[O-])n1CC(=O)Nc1ccccc1F | 5 | -2 | 2 | 0 | -2 | x
COc1ccc(CN(C)C[C@H]2Oc3ccc(NC(=O)Nc4ccccc4)cc3C(=O)N([C@@H](C)CO)C[C@@H]2C)cc1 | 5 | x | x | 13 | -8 | x
Cc1oc2c(cc(NS(=O)(=O)c3ccc(C(C)C)cc3)c3ccccc32)c1C(=O)O | -19 | 39* | -1 | -249 | -3 | 12
CCCN(C(=O)c1cccc(-n2cccc2)c1)c1c(N)n(Cc2ccccc2)c(=O)[nH]c1=O | -9 | 71* | 0 | -3 | 0 | 9
O=c1[nH]c(Nc2ccccc2Cl)cc2ccccc12 | 15 | 88* | 3 | -31 | -3 | -9
COc1ccc(CN(C)C[C@H]2Oc3ccc(NC(=O)CCC(F)(F)F)cc3C(=O)N([C@H](C)CO)C[C@@H]2C)cc1 | -16 | -3 | x | -4 | 1 | x
Nc1cc2c(cc1Br)[nH]c(=O)c1ccccc12 | x | 42* | 18 | -5 | 3 | 6
Cc1noc(C)c1S(=O)(=O)N(C)C[C@H]1OCCCC[C@@H](C)Oc2ccc(NC(=O)CCCN(C)C)cc2C(=O)N([C@@H](C)CO)C[C@H]1C | 5 | 3 | x | 10 | 3 | x
COc1ccc(CN(C)C[C@H]2OCCCC[C@H](C)Oc3ccc(NS(=O)(=O)c4ccccc4)cc3C(=O)N([C@H](C)CO)C[C@H]2C)cc1 | -1 | -3 | x | 25 | 5 | x
COc1ccc(NC(=O)CN(C)C(=O)c2cccc(-n3cccc3)c2)cc1 | -9 | 51* | -1 | -10 | 8 | -3
C[C@H]1CN([C@@H](C)CO)C(=O)c2cc(-c3ccc(F)cc3)cnc2O[C@H]1CN(C)Cc1cncnc1 | -2 | -3 | x | 12 | -7 | x
O=C(O)/C(=C\c1ccc(Cl)c([N+](=O)[O-])c1)c1ccc(S(=O)(=O)N2CCCC2)s1 | 9 | 70* | 2 | -17 | -3 | 11
CCc1cccc(CC)c1NC(=S)NCCc1c(C)[nH]c2ccc(C)cc12 | 9 | 0 | -9 | -33 | 2 | x
CC(C)NC(=O)N(C)C[C@@H]1OCCCC[C@H](C)Oc2ccc(NC(=O)c3ccncc3)cc2C(=O)N([C@H](C)CO)C[C@@H]1C | 0 | -3 | x | -17 | -4 | x
COc1cc(NCCCCC(C)N)c2nccc(C)c2c1 (centres undefined) | 10 | 93* | -1 | 76* | 7 | -5 | RAD52 DNA ctr=i
CCCCN(C(=O)c1cccc(-n2cccc2)c1)c1c(N)n(CCC)c(=O)[nH]c1=O | -1 | 41* | -1 | -71 | 3 | 8
Cc1c(NC(=O)C(C)OC(=O)c2ccc([N+](=O)[O-])s2)c(=O)n(-c2ccccc2)n1C (centres undefined) | 2 | 94* | 4 | -3 | 10 | 4
CCOC(=O)c1sc2nc(OCCN3CCOCC3)cc(C)c2c1N | x | 82* | x | 12 | 3 | 5
COc1ccc(NS(=O)(=O)c2ccc3c(c2)[C@H]2C=CC[C@H]2[C@@H](c2ccc(C(=O)O)cc2)N3)cc1 | -7 | 53* | 2 | -29 | 17 | 3
CC(C)(C)S(=O)N1Cc2cc(C(=O)NCCCN3CCOCC3)nc(-c3cccc(-c4cc5ccccc5o4)c3)c2[C@@H]1CCO (some centres undefined) | -9 | -2 | 2 | -4 | 3 | x | RAD52 DNA ctr=i
Cc1cc(C=O)c(C)n1-c1ccc(Cl)c(C(=O)O)c1 | x | 54* | 0 | -15 | -9 | 3
Cc1ccc(NC(=O)CN(C)C(=O)c2cccc(-n3cccc3)c2)cc1 | -3 | 82* | 3 | -2 | 9 | 11
CNC(=O)C[C@@H]1CC[C@@H]2[C@@H](COc3ccc(NC(=O)Nc4ccccc4)cc3C(=O)N2C)O1 | 1 | 8 | x | 18 | -2 | x
SMILES | RAD54 inh | Casp6 inh | Glyco luc inh | RAD52 anneal inh | AF4-AF9 inh | CASP1 counter | others
CC(=O)N1CCc2c(sc(NC(=O)C3CC3)c2-c2nc3ccccc3s2)C1 | 2 | 1 | 1 | -31 | -1 | x
O=c1cc2oc3cc(O)c(O)cc3c(-c3ccccc3[N+](=O)[O-])c-2cc1O | -2 | 96* | -13 | 0 | 3 | -1
C[C@@H]1CN([C@H](C)CO)C(=O)c2c(c3ccccc3n2C)-c2ccccc2CO[C@@H]1CN(C)C(=O)CCN(C)C | x | 0 | x | 40 | 16 | x
O=C(COC(=O)c1ccc(Br)o1)Nc1ncc(Cl)cc1Cl | x | 11 | 2 | -24 | -1 | x
COc1ccc2c3c(n(C)c2c1)[C@@H](CO)NCC31CN(S(=O)(=O)c2ccccc2)C1 | x | x | x | -1 | 8 | x
Oc1cc(O)cc(C=Cc2ccc(O)c(O)c2)c1 | x | 76* | x | 5 | 10 | -8
COc1ccccc1N1CCN(C(=O)C2CCN(S(=O)(=O)c3ccc(F)cc3)CC2)CC1 | -14 | x | -2 | x | x | x
CCCNC(=O)C[C@H]1CC[C@H]2[C@H](COc3ccc(NC(=O)c4cc(F)cc(F)c4)cc3C(=O)N2C)O1 | -5 | x | x | x | x | x
CS(=O)(=O)c1ccc(OCCCN2CCC(C(O)(c3ccccc3)c3ccccc3)CC2)cc1 | x | -3 | x | 2 | x | x
Cc1ccccc1OCC(O)CN1CCN(CCN2C(=O)c3cccc4cccc(c34)C2=O)CC1 (centres undefined) | x | -5 | 20 | 1 | 11 | x
Cc1ccccc1OCC(O)CNC1CCC(NCC(O)COc2ccccc2C)CC1 (centres undefined) | 22 | -28 | -17 | -15 | 21 | x | RAD52 DNA ctr=i
O=C(C[C@@H]1C[C@H]2c3cc(NC(=O)NC4CCCCC4)ccc3O[C@H]2[C@H](CO)O1)NCc1ccccn1 | -13 | 75* | x | 45 | 21 | 1
O=c1[nH]c(Nc2ccc(F)cc2)cc2ccccc12 | 12 | 100* | 8 | -11 | x | 6
CN(C)c1ccc(NC(=O)C[n+]2ccccc2)cc1 | -20 | -126 | 3 | 45 | 14 | x | RAD52 DNA ctr=i
COc1ccccc1-c1cn(CC[C@@H]2CC[C@H](NC(=O)CCN3CCCCC3)[C@H](CO)O2)nn1 | 4 | -1 | x | -6 | 1 | x
COCCn1c2nc(=O)n(-c3ccccc3)c(=O)c-2nc2ccccc21 | x | 70* | 4 | i | -6 | 5
Cc1ccc(S(=O)c2ccc([N+](=O)[O-])c3nonc23)cc1 (centres undefined) | -75 | 91* | 5 | -487 | 2 | 21
C[C@@H]1CCCCO[C@H](CN(C)C(=O)Cc2ccccc2)[C@@H](C)CN([C@@H](C)CO)C(=O)c2cc(NC(=O)CCC(F)(F)F)ccc2O1 | -1 | x | x | x | x | x
O=[N+]([O-])c1c(Nc2ccccn2)cc(Cl)c2nonc12 | x | 59* | -17 | -19 | 0 | -1
Cc1cccc(NC(=O)CNC(=O)c2cccc(-n3cccc3)c2)c1C | -1 | 83* | 2 | -13 | 0 | 0
